Here are results for 32 compounds from PubChem BioAssay (NCI).

Molecules are shown by their SMILES. “And” between values parts separate entries of the source, which are not always exact repeats. Identical values can stand only once. The panel holds about 83,000 compounds, 20% with a hit somewhere; the sample as a whole holds those more often.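 In brief: 96-well plates, 48 h treatment, single concentration, percent growth endpoint.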 The source made the active and inactive calls. The calls were made as follows: active = growth percent below 10; inactive = the rest.

The assay has as its system MDA-MB-468 breast. Briefly: NCI-60 one-dose screen, 48 h (100 = growth as untreated, 0 = no growth, -100 = all killed). The settings on record: 10 µM unless noted.

Consider `O=C(Nc1ccc(Cl)c(Cl)c1)Nc1ccc(Cl)c(Cl)c1`, for which the growth is -78.5% (active) and 10.4% (inactive).

`Cc1ccccc1-c1cc(Cc2ccccc2O)c(=O)[nH]n1`: the growth was 170% (inactive).

Turning to `Cc1c2cnccc2c(C)c2c1c1cc(C3OCCCO3)ccc1n2C`, the growth was -34% (active).

On to `COc1cc(OC)c(C2C(Cl)C(=O)N2Nc2ncnc3ccccc23)cc1OC` (configuration not stated), for which the growth was 92.5% (inactive).

Take `O=S(=O)(O)c1cccc2cccnc12`: the growth is 100% (inactive).

On to `CCCCCCCCCCCCCCCCCCn1cc(COc2ccc(C=O)cc2)nn1`, for which the growth was 104% (inactive).

As to `COC(=O)c1ccc(CSc2nnc(-c3c(C)nc4ccc(C)cn34)o2)cc1`, the growth was 93.2% (inactive).

As for `NCCOc1ncccc1/C=C1\c2ccccc2-c2ccc(F)cc21`, the growth was -24.1% (active).

Regarding `COc1cc(CNCCCCCCN2C(=O)c3cccc4cccc(c34)C2=O)ccc1O`, the growth is 47.2% (inactive).

Turning to `CCN1C(=O)N(c2ccccc2)C2NC(=S)N(/N=C/C=C/c3ccccc3)C21` (configuration not stated), the growth is 5.41% (active).

As to `COc1ccc(OC)c(C(=O)Nc2cccc(-c3cc(=O)c4ccccc4o3)c2)c1`, the growth was 92.9% (inactive).

For the compound `CS(=O)(=O)c1ccc(-c2cc(-c3nnc(SCC(=O)Nc4ccc(C(=O)/C=C/c5ccc(Cl)cc5)cc4)n3-c3ccccc3)c3ccccc3n2)cc1`, the growth was 93.2% (inactive).

As to `Cc1nn2c(/C=C3/C(=O)Nc4cc(Cl)ccc43)c(-c3ccccc3)nc2s1`, the growth was 11% (inactive).

On to `COc1ccc(C(=O)c2cc3c(N)c(C(=O)Nc4ccc(C)cc4)sc3nc2C)cc1`, for which the growth was -16.8% (active).

For the compound `C=C(C)[C@@H]1CC[C@]2(C(=O)NCCCCCCN(CCCN)CCCN)CC[C@]3(C)[C@H](CC[C@@H]4[C@@]5(C)CC[C@H](OCCCN)C(C)(C)[C@@H]5CC[C@]43C)[C@@H]12`, the growth was 21.2% [100 µM] (inactive).

In the case of `Nc1ccccc1-c1ccc([N+](=O)[O-])cc1`, the growth was 67.5% (inactive).

With `COc1cc(/C=C2\CCCC3C2=Nc2ccccc2NC3c2cc(OC)c(OC)c(OC)c2)cc(OC)c1OC` (configuration not stated), the growth is -6.85% (active).

As for `COc1ccc(/C=C(\C#N)c2ccccc2)cc1`, the growth was 91.2% (inactive).

With `Cc1oc(-c2ccc(Cl)cc2Cl)cc1C(=O)Nc1nccs1`, the growth is 94.4% (inactive).

Regarding `O=C(CNC(=O)c1cccc2ccccc12)Nc1ccccc1Oc1ccc(O)cc1`, the growth is 27.5% [5 µM] (inactive).

In the case of `COc1ccc(CCN2CCC(CN(C)Cc3cnn(-c4ccccc4)c3)CC2)cc1`, the growth was 19% (inactive).

`O=S(=O)(NCCNc1cc(-c2cn(-c3ccccc3)nc2-c2cccc(O)c2)ccn1)c1ccc(F)cc1`: the growth was -22.4% (active).

For `CN(C)c1nc(-c2cccs2)n2nc(-c3ccc(Cl)cc3)cc2n1`, the growth is 33.6% (inactive).

For the compound `CCN(CCO)CCNc1ccc(C)c2sc3cc(Cl)ccc3c(=O)c12`, the growth is -47.7% (active).

On to `CCc1nn(Cc2ccccc2)c2nc(C)c(CCc3ccccc3)c(Cl)c12`, for which the growth was 88.3% (inactive).

With `COc1ccc(-c2cc(-c3cccnc3)nc3sc4c(=O)n(-c5ccc(C)cc5)cnc4c23)cc1OC`, the growth was 93.7% (inactive).

In the case of `CCc1cc(Cl)c(OC)c(C(=O)NCC2CCCN2CC)c1O` (configuration not stated), the growth was 77.1% (inactive).

Consider `C=C1CC2(OC1=O)C(=O)N(CCCCCCCN1C(=O)C3(CC(=C)C(=O)O3)c3ccccc31)c1ccccc12` (configuration not stated), for which the growth is -17% (active).

Regarding `CC1CCC2(C(=O)O)CCC3(C)C(=CCC4C5(C)CCC(O)C(C)(C)C5CCC43C)C2C1C` (configuration not stated), the growth is 24.5% (inactive).

In the case of `CCCCCC(=O)Oc1ccc(/C(=C(\C)c2ccccc2)c2ccc(OCCN3CCCCC3)cc2)cc1`, the growth was 75.7% (inactive).

In the case of `CCCCC/C=C/CCC(=O)N[C@H]1[C@H](Oc2c3cc4cc2Oc2ccc(cc2Cl)[C@@H](O[C@@H]2O[C@H](CO)[C@@H](O)[C@H](O)[C@H]2NC(C)=O)[C@@H]2NC(=O)[C@H](NC(=O)[C@@H]4NC(=O)[C@H]4NC(=O)[C@@H](Cc5ccc(c(Cl)c5)O3)NC(=O)[C@@H](N)c3ccc(O)c(c3)Oc3cc(O)cc4c3)c3ccc(O)c(c3)-c3c(O[C@H]4O[C@H](CO)[C@@H](O)[C@H](O)[C@@H]4O)cc(O)cc3[C@H](C(=O)O)NC2=O)O[C@H](CO)[C@H](O)[C@@H]1O`, the growth was 110% (inactive).

As for `CC(=O)[C@@H]1CC[C@]2(CO)CC[C@]3(C)[C@H](CC[C@@H]4[C@@]5(C)CCCNC(C)(C)[C@@H]5CC[C@]43C)[C@@H]12`, the growth was 106% (inactive).
